Source: the supplement of paper PMC4466140

Columns and labels:
Assay in all cases: SPOT peptide array binding signal intensity (averaged, normalized) (arbitrary units (background-subtracted, floor 0; scale differs between SH3 domains)); higher = stronger binding of the SH3 domain to the peptide
[1] = biological target: AgAbp1
Outline: (§1)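 To measure binding, SH3 domains from four yeast species were fused to GST, expressed in E. coli BL21(DE3) and purified on glutathione Sepharose. Each domain was incubated at 10 μg/ml overnight at 4°C on cellulose membranes with synthetic 15-mer peptides whose cysteines were replaced by serines. Anti-GST antibody, an HRP anti-mouse secondary and luminol were used for detection, and images were quantified with Genespotter. Reported binding signal is normalized, background-subtracted spot intensity averaged over replicates, in arbitrary units that differ between domains.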

[2] = biological target: AgBbc1
Outline: as §1

[3] = biological target: AgBem1-D1
Outline: as §1

[4] = biological target: AgBzz1-D1
Outline: as §1

[5] = biological target: AgBzz1-D2
Outline: as §1

[6] = biological target: AgCyk3
Outline: as §1

[7] = biological target: AgFus1
Outline: as §1

[8] = biological target: AgHof1
Outline: as §1

[9] = biological target: AgHse1
Outline: as §1

[10] = biological target: AgLsb1
Outline: as §1

[11] = biological target: AgLsb4
Outline: as §1

[12] = biological target: AgMyo5
Outline: as §1

[13] = biological target: AgNbp2
Outline: as §1

[14] = biological target: AgRvs167
Outline: as §1

[15] = biological target: AgSho1
Outline: as §1

[16] = biological target: AgSla1-D1-D2
Outline: as §1

[17] = biological target: AgSla1-D3
Outline: as §1

[18] = biological target: CaAbp1-D1
Outline: as §1

[19] = biological target: CaAbp1-D2
Outline: as §1

[20] = biological target: CaBbc1
Outline: as §1

[21] = biological target: CaBem1-D1
Outline: as §1

[22] = biological target: CaBzz1-D1
Outline: as §1

[23] = biological target: CaBzz1-D2
Outline: as §1

[24] = biological target: CaCyk3
Outline: as §1

[25] = biological target: CaFus1
Outline: as §1

[26] = biological target: CaHof1
Outline: as §1

[27] = biological target: CaHse1
Outline: as §1

[28] = biological target: CaLsb1
Outline: as §1

[29] = biological target: CaLsb4
Outline: as §1

[30] = biological target: CaMyo5
Outline: as §1

[31] = biological target: CaNbp2
Outline: as §1

[32] = biological target: CaRvs167
Outline: as §1

[33] = biological target: CaRvs167-3
Outline: as §1

[34] = biological target: CaSho1
Outline: as §1

[35] = biological target: CaSla1-D1-D2
Outline: as §1

[36] = biological target: CaSla1-D3
Outline: as §1

[37] = biological target: ScAbp1
Outline: as §1

[38] = biological target: ScBbc1
Outline: as §1

[39] = biological target: ScBem1-D1
Outline: as §1

[40] = biological target: ScBzz1-D1
Outline: as §1

[41] = biological target: ScBzz1-D2
Outline: as §1

[42] = biological target: ScCyk3
Outline: as §1

[43] = biological target: ScFus1
Outline: as §1

[44] = biological target: ScHof1
Outline: as §1

[45] = biological target: ScHse1
Outline: as §1

[46] = biological target: ScLsb1
Outline: as §1

[47] = biological target: ScLsb2
Outline: as §1

[48] = biological target: ScLsb3
Outline: as §1

[49] = biological target: ScLsb4
Outline: as §1

[50] = biological target: ScMyo3
Outline: as §1

[51] = biological target: ScMyo5
Outline: as §1

[52] = biological target: ScNbp2
Outline: as §1

[53] = biological target: ScPex13
Outline: as §1

[54] = biological target: ScRvs167
Outline: as §1

[55] = biological target: ScSho1
Outline: as §1

[56] = biological target: ScSla1-D1-D2
Outline: as §1

[57] = biological target: ScSla1-D3
Outline: as §1

[58] = biological target: SpAbp1-D1
Outline: as §1

[59] = biological target: SpBbc1
Outline: as §1

[60] = biological target: SpBzz1-D1
Outline: as §1

[61] = biological target: SpBzz1-D2
Outline: as §1

[62] = biological target: SpCyk3
Outline: as §1

[63] = biological target: SpHof1
Outline: as §1

[64] = biological target: SpHof1-2
Outline: as §1

[65] = biological target: SpHof1-3
Outline: as §1

[66] = biological target: SpHse1
Outline: as §1

[67] = biological target: SpLsb1
Outline: as §1

[68] = biological target: SpLsb4
Outline: as §1

[69] = biological target: SpMyo1
Outline: as §1

[70] = biological target: SpNbp2
Outline: as §1

[71] = biological target: SpPex13
Outline: as §1

[72] = biological target: SpRvs167
Outline: as §1

[73] = biological target: SpSla1-D1-D2
Outline: as §1

[74] = biological target: SpSla1-D3
Outline: as §1

Question: Which results are given for VAPPPLPNRQLPNLD?
Answer: SPOT peptide array binding signal intensity [1]: 1.5; SPOT peptide array binding signal intensity [2]: 45.5; SPOT peptide array binding signal intensity [3]: 16; SPOT peptide array binding signal intensity [4]: 3; SPOT peptide array binding signal intensity [5]: ≤ 0; SPOT peptide array binding signal intensity [6]: ≤ 0; SPOT peptide array binding signal intensity [7]: ≤ 0; SPOT peptide array binding signal intensity [8]: 247; SPOT peptide array binding signal intensity [9]: 51; SPOT peptide array binding signal intensity [10]: 693; SPOT peptide array binding signal intensity [11]: 5100; SPOT peptide array binding signal intensity [12]: 364; SPOT peptide array binding signal intensity [13]: ≤ 0; SPOT peptide array binding signal intensity [14]: 952; SPOT peptide array binding signal intensity [15]: ≤ 0; SPOT peptide array binding signal intensity [16]: 1.5; SPOT peptide array binding signal intensity [17]: ≤ 0; SPOT peptide array binding signal intensity [18]: ≤ 0; SPOT peptide array binding signal intensity [19]: 5; SPOT peptide array binding signal intensity [20]: 252; SPOT peptide array binding signal intensity [21]: ≤ 0; SPOT peptide array binding signal intensity [22]: 14; SPOT peptide array binding signal intensity [23]: 4; SPOT peptide array binding signal intensity [24]: 1; SPOT peptide array binding signal intensity [25]: ≤ 0; SPOT peptide array binding signal intensity [26]: 2; SPOT peptide array binding signal intensity [27]: 569; SPOT peptide array binding signal intensity [28]: 3.25; SPOT peptide array binding signal intensity [29]: 4840; SPOT peptide array binding signal intensity [30]: 2.5; SPOT peptide array binding signal intensity [31]: 28.5; SPOT peptide array binding signal intensity [32]: 3100; SPOT peptide array binding signal intensity [33]: ≤ 0; SPOT peptide array binding signal intensity [34]: ≤ 0; SPOT peptide array binding signal intensity [35]: ≤ 0; SPOT peptide array binding signal intensity [36]: ≤ 0; SPOT peptide array binding signal intensity [37]: 2; SPOT peptide array binding signal intensity [38]: ≤ 0; SPOT peptide array binding signal intensity [39]: ≤ 0; SPOT peptide array binding signal intensity [40]: 3.5; SPOT peptide array binding signal intensity [41]: ≤ 0; SPOT peptide array binding signal intensity [42]: ≤ 0; SPOT peptide array binding signal intensity [43]: ≤ 0; SPOT peptide array binding signal intensity [44]: 39.2; SPOT peptide array binding signal intensity [45]: 10.5; SPOT peptide array binding signal intensity [46]: 1610; SPOT peptide array binding signal intensity [47]: 203; SPOT peptide array binding signal intensity [48]: 8010; SPOT peptide array binding signal intensity [49]: 4010; SPOT peptide array binding signal intensity [50]: 321; SPOT peptide array binding signal intensity [51]: 208; SPOT peptide array binding signal intensity [52]: ≤ 0; SPOT peptide array binding signal intensity [53]: 1660; SPOT peptide array binding signal intensity [54]: 2740; SPOT peptide array binding signal intensity [55]: ≤ 0; SPOT peptide array binding signal intensity [56]: ≤ 0; SPOT peptide array binding signal intensity [57]: ≤ 0; SPOT peptide array binding signal intensity [58]: 8; SPOT peptide array binding signal intensity [59]: ≤ 0; SPOT peptide array binding signal intensity [60]: 176; SPOT peptide array binding signal intensity [61]: ≤ 0; SPOT peptide array binding signal intensity [62]: 5; SPOT peptide array binding signal intensity [63]: ≤ 0; SPOT peptide array binding signal intensity [64]: 11.5; SPOT peptide array binding signal intensity [65]: 31; SPOT peptide array binding signal intensity [66]: 71.5; SPOT peptide array binding signal intensity [67]: 1020; SPOT peptide array binding signal intensity [68]: 5980; SPOT peptide array binding signal intensity [69]: 461; SPOT peptide array binding signal intensity [70]: ≤ 0; SPOT peptide array binding signal intensity [71]: ≤ 0; SPOT peptide array binding signal intensity [72]: 3250; SPOT peptide array binding signal intensity [73]: ≤ 0; SPOT peptide array binding signal intensity [74]: ≤ 0

Question: Which “SPOT peptide array binding signal intensity” value [1] does the source give for FYNRTAFQLPGDARV here?
Answer: 1.5

Question: And the “SPOT peptide array binding signal intensity” value [2]?
Answer: 0.5

Question: What about the “SPOT peptide array binding signal intensity” value [3] of the same binder?
Answer: ≤ 0

Question: What about the “SPOT peptide array binding signal intensity” value [4] of the same binder?
Answer: 39.5

Question: What about the “SPOT peptide array binding signal intensity” value [5] of the same binder?
Answer: 39

Question: And the “SPOT peptide array binding signal intensity” value [6]?
Answer: 2

Question: And the “SPOT peptide array binding signal intensity” value [7]?
Answer: 12

Question: What about the “SPOT peptide array binding signal intensity” value [8] of the same binder?
Answer: 12.2

Question: What about the “SPOT peptide array binding signal intensity” value [9] of the same binder?
Answer: 18

Question: What about the “SPOT peptide array binding signal intensity” value [10] of the same binder?
Answer: 1140

Question: And the “SPOT peptide array binding signal intensity” value [11]?
Answer: ≤ 0

Question: And the “SPOT peptide array binding signal intensity” value [12]?
Answer: 9.5

Question: And the “SPOT peptide array binding signal intensity” value [13]?
Answer: ≤ 0

Question: And the “SPOT peptide array binding signal intensity” value [14]?
Answer: 1.83

Question: What about the “SPOT peptide array binding signal intensity” value [15] of the same binder?
Answer: ≤ 0

Question: And the “SPOT peptide array binding signal intensity” value [16]?
Answer: 1

Question: And the “SPOT peptide array binding signal intensity” value [17]?
Answer: 1

Question: And the “SPOT peptide array binding signal intensity” value [18]?
Answer: 7

Question: What about the “SPOT peptide array binding signal intensity” value [19] of the same binder?
Answer: ≤ 0

Question: What about the “SPOT peptide array binding signal intensity” value [20] of the same binder?
Answer: 3

Question: And the “SPOT peptide array binding signal intensity” value [21]?
Answer: 16

Question: What about the “SPOT peptide array binding signal intensity” value [22] of the same binder?
Answer: 37.5

Question: And the “SPOT peptide array binding signal intensity” value [23]?
Answer: 30.5

Question: And the “SPOT peptide array binding signal intensity” value [24]?
Answer: 5

Question: What about the “SPOT peptide array binding signal intensity” value [25] of the same binder?
Answer: 21.5

Question: And the “SPOT peptide array binding signal intensity” value [26]?
Answer: 0.5

Question: What about the “SPOT peptide array binding signal intensity” value [27] of the same binder?
Answer: 2

Question: What about the “SPOT peptide array binding signal intensity” value [28] of the same binder?
Answer: 410

Question: What about the “SPOT peptide array binding signal intensity” value [29] of the same binder?
Answer: ≤ 0

Question: What about the “SPOT peptide array binding signal intensity” value [30] of the same binder?
Answer: 13.5

Question: Which “SPOT peptide array binding signal intensity” value [61] does the source give for VLRFLGFPLPIFEKG here?
Answer: 1

Question: And the “SPOT peptide array binding signal intensity” value [62]?
Answer: 3

Question: What about the “SPOT peptide array binding signal intensity” value [63] of the same binder?
Answer: 13.8

Question: What about the “SPOT peptide array binding signal intensity” value [64] of the same binder?
Answer: 5.5

Question: And the “SPOT peptide array binding signal intensity” value [65]?
Answer: 486

Question: And the “SPOT peptide array binding signal intensity” value [66]?
Answer: 1290

Question: And the “SPOT peptide array binding signal intensity” value [67]?
Answer: ≤ 0

Question: What about the “SPOT peptide array binding signal intensity” value [68] of the same binder?
Answer: ≤ 0

Question: What about the “SPOT peptide array binding signal intensity” value [69] of the same binder?
Answer: ≤ 0

Question: And the “SPOT peptide array binding signal intensity” value [70]?
Answer: 37.5

Question: What about the “SPOT peptide array binding signal intensity” value [71] of the same binder?
Answer: 5

Question: And the “SPOT peptide array binding signal intensity” value [72]?
Answer: ≤ 0

Question: And the “SPOT peptide array binding signal intensity” value [73]?
Answer: 3

Question: What about the “SPOT peptide array binding signal intensity” value [74] of the same binder?
Answer: 1
